Measurements as given in PubChem BioAssay (NCATS).
Where “and” joins values, the source holds several entries; their conditions need not be identical. Equal values may be shown once. Records with an inconclusive call do not appear. Calls of active or inactive are those of the source. The call rests on the fitted dose curve; in most records, active means well fitted curve in the direction sought with a large enough effect; inconclusive means small, poorly fitted or top-dose-only effect, or another doubt; inactive means no such curve, though single readings can be large or run the other way.

Test: qHTS Assay for Identifying Gametocytocidal Compounds (AID 743244);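 on max response: actives lower the fluorescent signal which means gametocytes are killed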
Settings: P. falciparum 3D7 stage III-V gametocytes, alamarBlue, 72 h; max response: active compounds read low
Summary of the method: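 Compounds are pinned into medium, gametocytes (stage III–V, 3D7, 20,000 cells/well) added, and plates held 72 h at 37 °C in 5% CO2. AlamarBlue follows for 24 h before fluorescence reading.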
On the % scale 0 is the no-effect control and ±100 the full control effect; potency means the concentration at half of the fitted maximal effect.

| SMILES | max response | Potency |
| --- | --- | --- |
| CC(=O)OCC(=O)[C@@]1(O)[C@H](C)C[C@H]2[C@@H]3CCC4=CC(=O)C=C[C@]4(C)[C@@]3(F)[C@@H](O)C[C@@]21C | 9.89% (inactive) and -3.15% (inactive) |  |
| Cc1ncc(CSSCc2cnc(C)c(O)c2CO)c(CO)c1O | -2.24% (inactive) |  |
| C[C@]12C=CC(=O)C=C1[C@@H](F)C[C@@H]1[C@@H]2[C@@H](O)C[C@@]2(C)[C@H]1CC[C@]2(O)C(=O)CO | -0.315% (inactive) and -15.3% (inactive) |  |
| CCOc1ccc(Cc2nccc3cc(OCC)c(OCC)cc23)cc1OCC | 10.4% (inactive) |  |
| CC(C)COC(=O)c1ccc(N)cc1 | 10.2% (inactive) |  |
| Cc1c(N(C)CS(=O)(=O)O)c(=O)n(-c2ccccc2)n1C | 18.3% (inactive) |  |
| C/C=C/c1ccc(OC)cc1 | 16% (inactive) |  |
| CC(=O)Oc1ccc2c(c1)CC[C@@H]1[C@@H]2CC[C@]2(C)[C@@H](O)CC[C@@H]12 | 0.116% (inactive) |  |
| CCN(CC)CCNC(=O)COc1ccc(Cl)cc1 | -6.47% (inactive) |  |
| CC(=O)c1ccc2c(c1)N(CCCN1CCC(CCO)CC1)c1ccccc1S2 | -4.88% (inactive) |  |
| CCCSS/C(CCO)=C(\C)N(C=O)Cc1cnc(C)nc1N | 2.02% (inactive) |  |
| Cc1nc2n(c(=O)c1CCN1CCC(c3noc4cc(F)ccc34)CC1)CCC[C@H]2O | -12.7% (inactive) |  |
| C[C@]12CC[C@H]3[C@@H](CCC4=CC(=O)CC[C@@]43C)[C@@H]1CC[C@@H]2C(=O)CO | 8.05% (inactive) |  |
| O=C(O)CNC(=O)c1ccccc1 | 1.04% (inactive) |  |
| CCN1CCC[C@H]1CNC(=O)c1c(OC)ccc(Br)c1OC | -8.08% (inactive) |  |
| CCCN1CCCC[C@H]1C(=O)Nc1c(C)cccc1C | -10.7% (inactive) |  |
| CC(=O)OCC(=O)NCCCOc1cccc(CN2CCCCC2)c1 | 8.95% (inactive) and 5.62% (inactive) |  |
| O=C(OCCOCCO)c1ccccc1Nc1cccc(C(F)(F)F)c1 | 12.2% (inactive) |  |

| SMILES | max response | Potency |
| --- | --- | --- |
| Cc1ccnc(NS(=O)(=O)c2ccc(N)cc2)n1 | 9.97% (inactive) |  |
| CC1(C)O[C@@H]2C[C@H]3[C@@H]4C[C@H](F)C5=CC(=O)C=C[C@]5(C)[C@H]4[C@@H](O)C[C@]3(C)[C@]2(C(=O)CO)O1 | -4.1% (inactive) |  |
| CCCCS(=O)(=O)N[C@@H](Cc1ccc(OCCCCC2CCNCC2)cc1)C(=O)O | 3.65% (inactive) |  |
| CC(C)(CO)[C@@H](O)C(=O)NCCCO | 14.7% (inactive) |  |
| CCOC(=O)OC(C)OC1=C(C(=O)Nc2ccccn2)N(C)S(=O)(=O)c2ccccc21 (stereo unspecified) | -4.24% (inactive) |  |
| CN1CCC(=C2c3ccccc3Sc3ccccc32)CC1 |  | 15.8 µM (active) |
| CC1=C(C(=O)OC(C)C)C(c2cccc([N+](=O)[O-])c2)C(C(=O)OC2CN(C(c3ccccc3)c3ccccc3)C2)=C(N)N1 (stereo unspecified) | 7.23% (inactive) |  |
| CC(=O)OCC(=O)[C@@]1(OC(C)=O)[C@@H](C)C[C@H]2[C@@H]3C[C@H](F)C4=CC(=O)C=C[C@]4(C)[C@@]3(F)[C@@H](O)C[C@@]21C | 29% (inactive) |  |
| CN(C)CCOc1ccccc1Cc1ccccc1 | -21.1% (inactive) |  |
| O=C(Nc1ccc(Oc2ccc(Cl)cc2)c(Cl)c1)c1cc(I)cc(I)c1O | -9.6% (inactive) |  |
| CN(C/C=C/c1ccccc1)Cc1cccc2ccccc12 | 6.22% (inactive) |  |
| Cc1cc(O)c(C(C)C)cc1Cl | -3.92% (inactive) |  |
| NC[C@H]1O[C@H](O[C@H]2[C@H](O[C@@H]3O[C@H](CO)[C@@H](O)[C@H]3O)C(O)[C@H](N)C[C@@H]2N)[C@H](N)[C@@H](O)[C@@H]1O (stereo partly specified) | 0.613% (inactive) |  |
| Cc1onc(-c2c(Cl)cccc2Cl)c1C(=O)N[C@@H]1C(=O)N2[C@@H]1SC(C)(C)[C@@H]2C(=O)O | -15.6% (inactive) |  |
| Nc1ccc(/C=C/c2ccc(N)cc2S(=O)(=O)O)c(S(=O)(=O)O)c1 | 1.42% (inactive) |  |
| CCCCCC=CCC=CCCCCCCCC(=O)OCC | 0.796% (inactive) |  |
| CN(C)CCCOc1nn(Cc2ccccc2)c2ccccc12 | 10.4% (inactive) |  |
| CNCC[C@@H](Oc1ccccc1C)c1ccccc1 | -11.3% (inactive) |  |
